ATG4B inhibitor: inhibitors of human ATG4B cysteine protease; actives 0.51% (n = 340,000); Q9Y4P1; inhibition, % at 8.33 µM; ATG4B cleavage of LC3-PLA2, NBD-HPC fluorescence, 1 h; AID 504462; in the data active means inhibition above about 40%
M1 PAM: human CHRM1 positive allosteric modulation; activation, % at 3 µM; P11229; CHO-K1 hM1, Fluo-8 calcium fluorescence, ACh EC20; 0% = ACh EC20, 100% = maximal ACh; actives 0.088% (n = 360,000); in the data active means activation above about 19%, passing the limit was not always enough
Myeloid diff MLP: promotes myeloid progenitor differentiation; ER-HoxA9 myeloid progenitors, lysozyme-GFP differentiation, flow cytometry; actives 1% (n = 360,000); calls only at 10 µM;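 active means normalized GFP-positive differentiation at or above the plate's own cutoff, the solvent-only control mean plus 3 SD; inconclusive means no clear call, values can overlap the other calls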;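 further: cells exposed to compound for four days before flow analysis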
SKN-1 block: inhibitors of C. elegans SKN-1. C. elegans VP596 Pgst-4::GFP/RFP ratio, acrylamide-induced, 24 h. actives 0.49% (n = 360,000). AID 624304. inhibition, % at 21.8 µM;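 active means interference check ratio from 0.5 to 1.5 plus GFP to RFP signal ratio inhibition reaching or exceeding a fixed threshold, cut at about 30% in these data, passing the limit was not always enough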
CHRM1 antagonist: human CHRM1 antagonism; AID 588852; inhibition, % at 3 µM; CHO-K1 hM1, Fluo-8 calcium fluorescence, ACh EC80 antagonist; P11229; actives 1.3% (n = 360,000);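 active means percent inhibition above its own plate's cutoff, namely the mean of that plate's compound wells plus 3 SD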;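 further: peak over basal fluorescence ratio during 140 s after agonist addition; 0% = ACh EC80 plus DMSO and 100% = DMSO alone without agonist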
M1 ag: agonists of human M1 muscarinic receptor. AID 588814. actives 0.33% (n = 360,000). CHO-K1 hM1, Fluo-8 calcium fluorescence, agonist mode; 0% DMSO, 100% acetylcholine EC100. activation, % at 3 µM;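 active means activation above the run's mean compound activation plus 3 SD, cut at about 16% in these data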;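 further: peak over basal fluorescence ratio within a 140 s kinetic read after compound addition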
ATG4B confirm: confirmation of human ATG4B inhibitors; shares compounds with ATG4B inhibitor; ATG4B protease fluorescent substrate cleavage assay; inhibition, % at 8.33 µM; actives 92% (n = 320); AID 504757; in the data active means inhibition above about 39%
PLA2 ctr: PLA2 (human) inhibition in ATG4B counter-screen; actives 66% (n = 1,600); shares compounds with ATG4B inhibitor; purified PLA2, NBD-C6-HPC fluorescence, 45 min; inhibition, % at 8.33 µM; in the data active means inhibition above about 50%
Target sequence (P04054 whole entry, looked up): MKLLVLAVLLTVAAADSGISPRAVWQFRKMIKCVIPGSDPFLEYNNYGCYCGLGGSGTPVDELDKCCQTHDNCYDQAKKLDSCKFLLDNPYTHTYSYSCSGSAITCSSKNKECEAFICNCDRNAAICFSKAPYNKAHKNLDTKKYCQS
The depositor's hits bear a star; i = inactive; ? = inconclusive; / = no result shown. An excerpt weighted towards active compounds, which were near 3.5% of everything screened.

SMILES	ATG4B inhibitor	M1 PAM	Myeloid diff MLP	SKN-1 block	CHRM1 antagonist	M1 ag	PLA2 ctr	others
CN1CCN(c2ccc(CNC(=O)C3(C)Cc4c(-c5ccc6c(c5)OCO6)ccnc4O3)cc2)CC1 (centres undefined)	/	-11.9	i	4.9	11.2	-10.3	/
Cc1ccc(N(CC(=O)NCc2ccc(F)cc2)C(=O)c2snc(C(N)=O)c2N)cc1C	59.7*	22.4	i	-22.5	-4.4	14.2	56.9*
CCCN(C(=O)COC(=O)c1nc2nccc(C)n2n1)C1CCS(=O)(=O)C1 (centres undefined)	-3.2	-0.9	i	13.8	13.1	-4.9	/
Cc1ccc(C)c(S(=O)(=O)N2CCN(c3nc(CN4CCOCC4)nc4sc(C)c(C)c34)CC2)c1	52.2*	0.8	i	9.7	3.7	-6.2	69.5*
Cc1ccc(-n2c(SCc3ccc([N+](=O)[O-])cc3)nc3ccccc3c2=O)cc1	40.8*	3.9	i	19.0	-11.8	-3.9	19.7
Nc1ccc2c(c1)C(=O)C(=O)c1ccccc1-2	78.1*	-1.0	?	8.8	16.7	-1.4	10.5	ATG4B confirm=27.1
CC1(C)C[C@H]2C3=CCC4[C@@]5(C)CC[C@H](O[C@@H]6O[C@H](C(=O)O)[C@@H](O)[C@H](O)[C@H]6O)[C@@](C)(CO)C5CC[C@@]4(C)[C@]3(C)C[C@H](O)[C@@]2(CO)[C@@H](O)[C@@H]1O (some centres undefined)	-0.1	9.3	i	7.5	-3.8	-4.1	/
COC(=O)c1cc(C)nc2c1C(=O)C(=O)C=C2N1CCOCC1	75.2*	7.6	?	-5.3	-3.8	4.5	-12.4	ATG4B confirm=31.9
COc1ccc(S(=O)(=O)N2CCCCC2)cc1NC(=S)Nc1cccc(Cl)c1C	71.4*	4.8	i	2.4	-8.2	-5.6	73.0*
COC(=O)c1ccc(C2OCC(C)(C)CO2)cc1	-7.1	4.4	i	11.7	3.0	-1.8	/
COc1ccc(Br)cc1/C=C(\C(=O)O)c1ccc(S(=O)(=O)N2CCCCC2)s1	84.4*	6.2	i	-8.0	-2.5	-4.3	87.1*
C/C(CCc1oc2ccccc2c1-c1ccc(C)o1)=N/O	61.4*	9.5	i	11.1	-37.2	-4.7	63.6*
COc1ccccc1-n1c(N)c(C(=O)NCC2CCCO2)c2nc3ccccc3nc21 (centres undefined)	-10.0	-7.4	i	17.8	-1.0	-2.5	/
CCc1nn(CCCC(=O)NCc2ccccc2Br)c(=O)c2cc3occc3n12	50.5*	5.3	?	15.0	-7.0	-4.4	42.9	ATG4B confirm=65.6*
COC(=O)C1CC2=C(CCCC2=O)N(c2ccccc2)C1=O (centres undefined)	2.2	8.6	i	-10.2	-9.5	-0.6	/
O=c1c2ccccc2nc(/C=C/c2c[nH]c3ccccc23)n1-c1ccc([N+](=O)[O-])cc1	57.0*	9.0	i	13.4	-7.2	-2.1	25.6
CSCC[C@@H](C(=O)O)N1Cc2ccccc2C1=O	3.1	-2.2	i	-4.9	2.5	-1.6	/
CC(=O)c1cccc(NC(=O)NC2CCCc3ccccc32)c1 (centres undefined)	52.6*	2.5	i	-1.7	6.2	-3.5	66.9*
COC(=O)c1ccc(NC(=O)CN2C(=O)NC3(CCC(C)CC3)C2=O)cc1 (centres undefined)	-39.6	3.2	i	2.3	-1.3	-1.6	/
CCCCn1c(N)c(N(CCOC)C(=O)COC(=O)COc2cc(C)c(Cl)cc2C(C)C)c(=O)[nH]c1=O	51.2*	7.3	i	2.5	-10.9	-7.1	57.9*
Cc1ccc(-n2c(SCC(=O)NNC(=S)Nc3ccccc3)nc3ccccc3c2=O)cc1	78.4*	3.0	i	8.2	0.7	-4.4	82.0*
CC(C)CC1OC(C)CC2=C1C(=O)OC(C)(C)O2 (centres undefined)	/	/	i	10.9	/	/	/
Cc1ccc(S(=O)(=O)N2CCN(C(=O)c3cccc(-n4cccc4)c3)CC2)cc1	2.5	8.0	i	20.8	-14.8	0.4	/
Nc1nc(SCC(=O)C23CC4CC(CC(C4)C2)C3)n[nH]1	-11.2	4.3	i	1.9	-5.0	-2.0	/

Source: PubChem
